The values below come from the supplement of paper PMC9399229.

Each structure is given as a SMILES string. Counter-ions that a name gives are not always drawn. Over roughly 1,900 compounds, “relative cell viability (CellTiter-Glo), compound plus cabozantinib, relative to the cabozantinib arm (arm median 1.05; reference not stated)” has its median near 1.1; the lowest 2% begin near 0.15. The entries come from a sample that favours the lowest values as a whole.

This test concerns Hep3B. The experiment in a line: relative cell viability (CellTiter-Glo), compound plus cabozantinib, relative to the cabozantinib arm (arm median 1.05; reference not stated) (fraction); higher = more viable cells (less growth inhibition). As to conditions: cabozantinib 2 µM; 4 days. For orientation: In ATP-based viability assays light output follows the ATP content of the culture.
As to `C[C@@H]1O[C@@H](O[C@H]2C[C@@H](O)[C@]3(CO)[C@H]4[C@H](O)C[C@]5(C)[C@@H](C6=CC(=O)OC6)CC[C@]5(O)[C@@H]4CC[C@]3(O)C2)[C@H](O)[C@H](O)[C@H]1O` [Ouabain], the relative cell viability stood at 0.105.

Turning to `C[C@H]1CCC/C=C/[C@@H]2C[C@H](O)C[C@H]2[C@H](O)/C=C/C(=O)O1` [Brefeldin A], the relative cell viability stood at 0.105. The value for `CN1[C@@H]2CC[C@H]1C[C@@H](OC(=O)[C@H](CO)c1ccccc1)C2` [Hyoscyamine] was 1.1. The value for `c1ccc2c(c1)Nc1ccccc1S2` [Phenothiazine] was 1.17; that for `O=C(NCC1CCOCC1)c1cnc(Nc2ccc(Cl)cc2Cl)nc1C(F)(F)F` was 1.02. In the case of `CC(C)=CCC[C@]1(C)C=Cc2c(O)c3c(c(CC=C(C)C)c2O1)O[C@]12C(=C[C@@H]4C[C@H]1C(C)(C)O[C@@]2(C/C=C(/C)C(=O)O)C4=O)C3=O` [Gambogic Acid], the relative cell viability was determined as 0.118. The result for `CCC1(c2cccc(O)c2)CCCCN(C)C1` (stereo not given) [Meptazinol HCl] reads 1.13; that for `CC(=O)O[C@H]1C[C@@H]2CC[C@@H]3[C@H](CC[C@@]4(C)[C@H]3C[C@H]([N+]3(C)CCCCC3)[C@@H]4OC(C)=O)[C@@]2(C)C[C@@H]1[N+]1(C)CCCCC1` [Pancuronium dibromide], 1.06; that for `Cc1ccc(-n2nccn2)c(C(=O)N2CCN(c3nc4cc(Cl)ccc4o3)CC[C@H]2C)c1` [Suvorexant (MK-4305)], 0.987. The result for `CC(=O)Nc1ccc(Cc2ccc(NC(C)=O)cc2)cc1` reads 1.07.

As for `[O-][n+]1ccccc1[S-].[O-][n+]1ccccc1[S-].[Zn+2]` [Zinc Pyrithione], the relative cell viability came out at 0.0184.

`CC1(C)CC(O)CC(C)(C)N1[O]` [Tempol]: the relative cell viability was 1.03. The result for `CN(C)CCc1ccc(O)cc1` [Hordenine] reads 1.11; that for `NCC(=O)O.[C-]#[O+].[C-]#[O+].[C-]#[O+].[Cl][Ru]`, 0.978; that for `CCc1c(C(=O)C(N)=O)c2c(OCC(=O)O)cccc2n1Cc1ccccc1`, 1.05.

Regarding `CN(C)Cc1c[nH]c2ccccc12` [Gramine], the relative cell viability was 1.06. Turning to `Cc1cc2c(C(C)C)c(O)c(O)c(C=O)c2c(O)c1-c1c(C)cc2c(C(C)C)c(O)c(O)c(C=O)c2c1O` [Gossypol], the relative cell viability came out at 1.15. The value for `CCC1=C[C@H]2CN3CCc4c([nH]c5ccccc45)[C@](C(=O)OC)(C2)[C@H]13` [Catharanthine] was 1.06. Turning to `C#C[C@]1(O)C=C[C@H]2[C@@H]3CCC4=CC(=O)CC[C@@H]4[C@H]3CC[C@@]21CC` [Gestodene], the relative cell viability stood at 0.965. The value for `Cc1sc2c(c1C)C(c1ccc(Cl)cc1)=N[C@@H](CC(=O)Nc1ccc(O)cc1)c1nnc(C)n1-2` was 0.454.
